Measured values: PubChem BioAssay AID743293 (Broad Institute, 2014)
Potency and affinity values are given separately. The source made the active and inactive calls.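 How the source made its calls: active means compounds lowering fluorescence with a fitted half-maximal concentration at or below a set limit tied to top dose; inconclusive means flat curve with 30 to 70% inhibition, or poor fit; inactive means the rest.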

These compounds were tested against Caspase-9 (Homo sapiens) (UniProt P55211) (assay: inhibitors of purified CASP9 protease – biochemical, fluorescence, plate reader, cherry-picked samples, selectivity assay for caspase-6 inhibitor project, dose response (AID 743293)). Conditions: purified caspase-9, Z-LEHD-R110 cleavage fluorescence; series mostly up to 35 µM.
Sequence of Caspase-9 (Homo sapiens) (P55211 whole entry, looked up): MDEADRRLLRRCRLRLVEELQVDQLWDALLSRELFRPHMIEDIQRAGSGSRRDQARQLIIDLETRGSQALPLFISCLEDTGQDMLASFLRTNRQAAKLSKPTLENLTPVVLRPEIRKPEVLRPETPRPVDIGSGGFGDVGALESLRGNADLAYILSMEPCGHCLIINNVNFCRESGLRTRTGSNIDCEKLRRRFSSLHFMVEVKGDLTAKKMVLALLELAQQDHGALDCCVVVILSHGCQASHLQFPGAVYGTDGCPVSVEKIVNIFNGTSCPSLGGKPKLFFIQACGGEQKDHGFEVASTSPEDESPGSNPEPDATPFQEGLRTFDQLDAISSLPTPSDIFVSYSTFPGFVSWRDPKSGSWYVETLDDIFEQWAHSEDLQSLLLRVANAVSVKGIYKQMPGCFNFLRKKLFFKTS

outcome, inactive:
O=C(O)C1CCCCC1C(=O)Nc1cccc(Br)c1 (configuration not stated)
[O-][n+]1onc2c1CCc1c-2nn(-c2ccccc2Cl)[n+]1[O-]
COc1ccc(NS(=O)(=O)c2ccc3c(c2)[C@H]2C=CC[C@H]2[C@@H](c2ccc(C(=O)O)cc2)N3)cc1
O=S(=O)(O)c1cc(O)c2cc(Nc3ccccc3)ccc2c1
O=C(Nc1ccc2nc3n(c(=O)c2c1)CCCCC3)c1c(F)ccc([N+](=O)[O-])c1F
Cc1ccc(S(=O)c2ccc([N+](=O)[O-])c3nonc23)cc1 (configuration not stated)
CCN(CC)CCCC(C)n1c2nc(=O)[nH]c(=O)c-2nc2cc(Cl)ccc21 (configuration not stated)
O=C(CCO)c1ccc(O)cc1
COc1ccc([N+](=O)[O-])cc1NC(=O)CCS(=O)(=O)c1ccc(Br)cc1
COc1cc(NCCCCC(C)N)c2nccc(C)c2c1 (configuration not stated)
CCCSC1=N/C(=C\c2ccc([N+](=O)[O-])o2)C(=O)S1
Oc1cc(O)cc(C=Cc2ccc(O)c(O)c2)c1
O=C(Nc1ccc(S(=O)(=O)Nc2cnc3ccccc3n2)cc1)c1ccc(Cl)c([N+](=O)[O-])c1
Cc1cc(C=O)c(C)n1-c1ccc(Cl)c(C(=O)O)c1
O=C(c1cccc(-n2cccc2)c1)N1CCN(S(=O)(=O)c2ccccc2)CC1
O=C(O)/C(=C\c1ccc(Cl)c([N+](=O)[O-])c1)c1ccc(S(=O)(=O)N2CCCC2)s1
O=C(O)C1Nc2c(Cl)cc(Cl)c(Cl)c2C2C=CCC12 (configuration not stated)
